# FadD28 FP inh: M. tuberculosis FadD28 bisubstrate binding inhibition; FadD28 bisubstrate probe binding, fluorescence polarization; inhibition, % at 12.5 µM; actives 0.22% (n = 360,000); in the data active means inhibition above about 8.5%, passing the limit was not always enough
# GDH-TPI counter: inhibits GDH-TPI coupling enzymes, artifact for Mtb FBA screen. GDH-TPI coupled enzyme counterscreen, NADH absorbance. inhibition, % at 4.8 µM. actives 1.2% (n = 360,000). AID 588335; in the data active means inhibition above about 30%;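 further: 0% = DMSO wells and 100% = wells lacking the enzyme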
# Mtb BioA inh: inhibitors of Mycobacterium tuberculosis BioA enzyme; actives 0.096% (n = 360,000); purified M. tuberculosis BioA enzyme, plate reader; AID 602481; inhibition, % at 9.99 µM; in the data active means inhibition above about 40%
# Mtb hypoxia rep: reduces hypoxia-regulated biosensor signal in M. tuberculosis; M. tuberculosis hypoxia-regulated fluorescent reporter, fluorescence; fluorescence inhibition, % (concentration not given with the values); actives 0.1% (n = 300,000); AID 1159583; in the data active means fluorescence inhibition mostly above about 23%, no sharp cut-off; inactive means mostly below about 17%
# FBA Mtb inh: inhibitors of M. tuberculosis fructose-bisphosphate aldolase. AID 588726. inhibition, % at 1 µM. purified M. tuberculosis FBA, fluorescence read-out. actives 2.3% (n = 360,000); in the data active means inhibition above about 27%;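 further: 0% = vehicle and 100% = reference inhibitor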
# Target sequence (P9WQA3 whole entry, looked up): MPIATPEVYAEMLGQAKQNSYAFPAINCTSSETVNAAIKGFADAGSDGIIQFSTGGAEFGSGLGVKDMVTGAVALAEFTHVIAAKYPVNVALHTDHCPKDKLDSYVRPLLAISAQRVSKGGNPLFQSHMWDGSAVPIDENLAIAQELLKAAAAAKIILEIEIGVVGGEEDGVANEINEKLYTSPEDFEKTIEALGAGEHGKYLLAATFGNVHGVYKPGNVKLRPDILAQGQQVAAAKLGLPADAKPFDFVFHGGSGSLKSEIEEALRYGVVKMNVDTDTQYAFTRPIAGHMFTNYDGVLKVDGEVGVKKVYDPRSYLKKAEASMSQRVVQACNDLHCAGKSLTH
# * marks the source's active call; other numbers are inactive results; · = not tested or not shown; + = active, no number. Most compounds without a hit are left out; they make up all but 2.9% or so of the library.
SMILES,FadD28 FP inh,GDH-TPI counter,Mtb BioA inh,Mtb hypoxia rep,FBA Mtb inh
CN(C)C(=O)c1cccc(-c2cccc(-c3nc(C(=O)NCc4ccccc4)cc4c3[C@H](CCO)N([S@@](=O)C(C)(C)C)C4)c2)c1,·,·,2,·,·
Cc1ccccc1-c1n[nH]c(=S)n1/N=C/C=C/c1ccco1,-4,43*,-3,·,-1
C[C@@H]1CN([C@@H](C)CO)C(=O)c2cc(C3=CCCC3)cnc2O[C@@H]1CN(C)C(=O)c1ccncc1,·,·,-1,·,·
C/C=C/c1ccc2c(c1)O[C@H](CN(C)C(=O)c1ccccn1)[C@@H](C)CN([C@H](C)CO)S2(=O)=O,·,·,0,·,·
Cc1ccc(O)c(-c2cc(-c3ccccc3F)[nH]n2)c1,-12,-12,·,14,0
COc1cc(OC)c(OC)cc1/C=N/NC(=O)c1ccc(=O)n(C)c1,0,54*,·,·,-1
COc1ccccc1-c1ccc(/C=N/O)o1,-3,27,-1,·,4
O=C(N1CCN(c2cccc(Cl)c2)CC1)C1(S(=O)(=O)c2ccc(Cl)cc2)CC1,-4,-3,·,-1,1
COc1ccccc1C(=O)N=Nc1c(O)[nH]c2ccc([N+](=O)[O-])cc12,-1,18,·,-16,-1
CCCn1nc2cc(C(=O)N(CC)c3ccc(OC)cc3)ccc2c1OCC,-2,0,3,11,40*
COc1ccccc1N1CCN(C(=O)c2cc3c(=O)n4ccccc4nc3s2)CC1,-3,21,1,-2,9
Oc1ccccc1C=Nc1ccccc1-c1nc2ccccc2[nH]1,-4,18,-4,8,128*
Cc1ccccc1-n1c(O)c(C=Nc2ccc3c(c2)OCO3)c(=O)[nH]c1=O,0,33*,3,0,-2
COCCn1c(C)cc(/C=C(\C#N)C(=O)OC(C)C(=O)Nc2ccc(NC(C)=O)cc2)c1C (stereo not given),-5,39*,1,2,0
CCC12CN3CCN(CC(C3)C1=NNC(=O)c1ccc(Cl)cc1)C2,·,·,·,-6,·
O=c1[nH]c(/C=C/c2ccc3c(c2)OCO3)c([N+](=O)[O-])c(=O)[nH]1,·,·,·,10,·
O=C(C[C@H]1CC[C@@H]2[C@H](COC[C@@H](O)CN2C(=O)Nc2ccc(F)cc2)O1)NCC1CC1,·,·,2,·,·
CC(=O)Nc1ccc(/C=N/NC(=S)NC(C)C)cc1,0,40*,·,·,-2
COc1ccc(CCNS(=O)(=O)c2c(C)nc3scc(C)n3c2=O)cc1OC,·,4,0,15,0
COc1cc(/C=N/NC(=O)c2cc(-c3ccco3)nc3ccccc23)cc(OC)c1O,-11,47*,·,·,-2
CCn1c(=O)c2cc(C(=O)N(C)c3cc(C)ccc3OC)sc2c2ccccc21,-10,32*,-1,12,7
COc1ccc2cc(C(=O)c3ccccc3)c(=O)oc2c1,-2,17,-1,3,0
CC(NC(=O)c1ccc(NS(C)(=O)=O)cc1)c1ccccc1 (stereo not given),2,-2,-1,5,-3
Cc1cc(=O)oc2cc(NS(=O)(=O)c3ccc(F)cc3)ccc12,1,52*,-1,-6,·
Cc1cccc(C)c1NC(=S)N/N=C/c1ccc(C(=O)O)cc1,-3,45*,-2,·,5
SMILES,FadD28 FP inh,GDH-TPI counter,Mtb BioA inh,Mtb hypoxia rep,FBA Mtb inh
O=c1nc(/C=C/c2ccc(O)c(O)c2)oc2ccccc12,1,44*,1,-1,-13
COc1ccc(CN2C[C@@H](O)COC[C@@H]3O[C@H](CC(=O)NCc4ccccc4Cl)CC[C@H]32)cc1,·,·,-2,·,·
Cc1ccc(/C=N/NC(=O)c2nnn(-c3nonc3N)c2C(C)C)o1,-1,44*,3,·,0
C[C@H](O)C#Cc1cnc2c(c1)C(=O)N([C@H](C)CO)C[C@@H](C)[C@H](CN(C)Cc1ccccn1)O2,·,·,-1,·,·
CC(=O)N=c1c(C#N)cc2c(=O)n3cccc(C)c3nc2n1Cc1ccco1,-1,9,2,10,+
O=c1nccc(NN=Cc2ccccc2)[nH]1,·,·,·,3,·
CN(C)CCCNc1oc(-c2ccccc2)nc1C#N,1,6,0,6,131*
Cc1noc(C)c1NC(=O)N(C)C[C@H]1Oc2c(NC(=O)c3ccc(-c4nccs4)cc3)cccc2C(=O)N([C@H](C)CO)C[C@@H]1C,·,·,-1,·,·
Cc1c(Cl)cccc1NC(=O)CSc1sc2c(O)cc(=O)[nH]c2c1C#N,-2,21,0,-3,-1
COc1ccc2c(COC(=O)CNS(=O)(=O)c3ccccc3)cc(=O)oc2c1,-5,14,0,10,119*
Cc1cccc(-c2nc3cc(NC(=O)C4CCCO4)ccc3o2)c1 (stereo not given),-3,-4,·,4,114*
N=c1c(C(=O)NCc2ccc3c(c2)OCO3)cc2c(=O)n3ccccc3nc2n1Cc1cccnc1,-5,5,2,5,3
CC1(C)C2CCC(C2)C1CC=NNC(N)=S (stereo not given),·,·,·,16,·
CCOC(=O)C1CCCN(C(=O)C2c3ccccc3Oc3ccccc32)C1 (stereo not given),10*,10,·,-6,7
COc1cccc(N2CCN(C(=O)c3cc4c(OC)c(OC)c(OC)cc4[nH]3)CC2)c1,-3,-8,0,-15,1
O=C(CCN1C(=O)S/C(=C/c2ccccc2)C1=O)Nc1ccc(C(=O)O)c(O)c1,-5,25,1,·,-1
COCC(=O)N1C[C@H](C)[C@H](OC)CN(C)C(=O)c2ccc(NC(=O)C3CCC3)cc2OC[C@H]1C,·,·,-1,·,·
O=C1/C(=C/c2cccnc2)Oc2cc(OS(=O)(=O)c3ccc(Cl)cc3)ccc21,1,3,0,-4,1
O=C(/C=C/Nc1cccc([N+](=O)[O-])c1)c1ccco1,-1,35*,-1,16,-2
CSc1nc2c([nH]1)c(=S)n(C)c(=O)n2C,0,34*,1,2,1
O=C(/C=C/c1cccs1)c1ccc(NC(=O)c2cccc(Br)c2)cc1,1,40*,-2,9,-1
C[C@H]1CN([C@@H](C)CO)C(=O)Cc2cc(NC(=O)Nc3ccc4c(c3)OCO4)ccc2O[C@@H]1CN(C)C(=O)NC1CCCCC1,·,·,2,·,·
COC(=O)Cn1c(=NC(=O)CN2C(=O)CCC2=O)sc2cc(S(N)(=O)=O)ccc21,0,1,-5,·,-3

# Source: PubChem BioAssay (several laboratories)
